# ± gives the standard deviation of the averaged measurements.
# System: TDF
# Test: cell number relative to DMSO (% of DMSO); higher = more cells (less growth inhibition / toxicity)
# Conditions: concentration: 10 µM; 24 h
# Outline: (§1)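 Six fields per well were imaged at ×10 after the cells were fixed in 3.7% formaldehyde and stained with a rabbit anti-H1.0 antibody, an AlexaFluor 647 secondary and DAPI. The HCC1569 and TDF cells had been plated at 800 per well in 384-well plates (RPMI, 10% FBS) and treated in triplicate with compounds at 10 µM for 24 h at 37 °C. The values are the median of replicates of H1.0 nuclear intensity or cell number, as percent of the plate control. Smoothing for positional effects was applied to HCC1569 data.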
# 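For H1.0 immunofluorescence intensity relative to DMSO in this document: TDF is a line of transformed human dermal fibroblasts of mesenchymal origin.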
# 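For cell number relative to DMSO in this document: TDF denotes transformed human dermal fibroblasts of mesenchymal origin.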
row,SMILES,cell number
1,CN(C)CCCSc1ccccc1NC(=O)C=Cc1ccccc1 [Cinanserin],102
2,COc1cc2c(cc1OC)-c1cc(=Nc3c(C)cc(C)cc3C)n(C)c(=O)n1CC2.Cl [Trequinsin.HCl],107
3,"NC(N)=NC(=O)c1nc(Cl)c(N2CCCCCC2)nc1N [5-(N,N-hexamethylene)amiloride]",85.1
4,COc1ccc(C2CNC(=O)C2)cc1OC1CCCC1 (stereo not given) [Rolipram],108 ± 4.6
5,"N[C@@H](Cc1ccc(O)c(O)c1)C(=O)O [L-3,4-Dihydroxyphenylalanine]",105
6,O=c1cc(-c2ccccc2)oc2cc(O)ccc12 [7-Hydroxyflavone],104
7,"O=C(O)[C@H]1C[C@H](C(=O)O)N1 (relative stereo) [trans-Azetidine-2,4-dicarboxylic acid]",106
8,CCOC(=O)C1=C(C)NC(=S)NC1c1cccc(O)c1 (stereo not given) [Monastrol],112
9,CCOC(=O)Nc1ccc(NCc2ccc(F)cc2)nc1N.O=C(O)C=CC(=O)O [Flupirtine maleate],99.2
10,"CCCCC(C)(O)CC=CC1C(O)CC(=O)C1CCCCCCC(=O)O (stereo not given) [Misoprostol, free acid]",85.8
11,O=C(Nc1cccc(Nc2ncc(Br)c(NCCc3cnc[nH]3)n2)c1)N1CCCC1,33.8
12,"CCCCCCCC(=O)c1c(O)cc(O)cc1CC(=O)OCC [ethyl (3,5-dihydroxy-2-octanoylphenyl)acetate]",106
13,C[n+]1ccccc1CC(=O)c1ccc(Br)cc1.[I-] [2-[2-(4-bromophenyl)-2-oxoethyl]-1-methylpyridinium iodide],87.6
14,CCCC(CCC)C(=O)NO [N-hydroxy-2-propylpentanamide],102
15,CCCCCCCCCCCCCCCCCCCCCCCC(=O)O [Tetracosanoic acid],104
16,CC1(C)CCC2(C(=O)O)CCC3(C)C(=CCC4C5(C)CCC(O)C(C)(C)C5CCC43C)C2C1 (stereo not given) [Oleanolic acid],91.6
17,"Cl.c1ccc(CN2CCC3(CCCc4ccccc43)CC2)cc1 [L-687,384 hydrochloride]",96
18,O=C(Nc1nc2ccccc2n1CCN1CCOCC1)c1cccc([N+](=O)[O-])c1 [IRAK-1/4 Inhibitor],104
19,O=c1nc[nH]c2c1ncn2C1CCC(CO)O1 (stereo not given) [Didanosine],98.9
20,CCC=CCC=CCC=CCCCCCCCCCCCC(=O)O [Docosatrienoic acid],97.7 ± 10

row,SMILES,cell number
1,CC1(NC(=O)CBr)CCC(C(C)(C)NCC(O)COc2cccc3[nH]ccc23)CC1 (racemic),98.3
2,O=c1[nH]c(=O)c2nc3ccccc3nc2[nH]1 [Alloxazine],91.6
3,CCCCCC(O)C=CC1=C(CC=CCCCC(=O)O)C(=O)CC1 (stereo not given) [Prostaglandin B2],109
4,COC(=O)c1c(C)[nH]c(C)c1C(=O)c1ccccc1Cc1ccccc1,102
5,COc1cc2c(N3CCN(C(=O)Nc4ccc(OC(C)C)cc4)CC3)ncnc2cc1OCCCN1CCCCC1 [Tandutinib],100
6,OC1C=C2CCN3Cc4cc5c(cc4C(C1O)C23)OCO5 (stereo not given) [Lycorine],53.3
7,Cc1ccc(C(=O)c2cc(O)c(O)c([N+](=O)[O-])c2)cc1 [Tolcapone],92.1
8,CCCc1cc(C(N)=S)ccn1 [Prothionamide],97.3
9,Cc1cc2c(OCC(CNC(C)(C)C)OC(=O)c3ccccc3)cccc2[nH]1 (stereo not given) [Bopindolol],89.5
10,COc1ccc(C2OCC3C(c4ccc(OC)c(OC)c4)OCC23)cc1OC (stereo not given) [Eudesmine],104
11,CC(C)NCC(O)COc1cccc2ccccc12 (stereo not given) [Propranolol],106
12,"S=c1ccss1 [1,2-Dithiole-3-thione]",103
13,CC(C)(C)c1cnc(CSc2cnc(NC(=O)C3CCNCC3)s2)o1,102
14,CCCCCCCCCCCCCCCCCCCCCC(=O)O [Docosanoic acid],104
15,O=c1[nH]c(=O)n([C@H]2C[C@H](O)[C@@H](CO)O2)cc1/C=C/Br [(E)-5-(2-Bromovinyl)-2'-deoxyuridine],100
16,"O=C1CCc2c(ccc3ccccc23)O1 [1,2-dihydro-3H-benzo[f]chromen-3-one]",101
17,CCC(C)C(=O)OC1CC(C)C=C2C=CC(C)C(CCC3CC(O)CC(=O)O3)C21 (stereo not given) [Lovastatin],80.8
18,CC(=O)OCC(=O)C1(O)CCC2C3CCC4=CC(=O)CCC4(C)C3C(O)CC21C (stereo not given) [Hydrocortisone 21-acetate],104
19,Nc1[nH]nc2nc3ccccc3nc12 [Cdk1/5 Inhibitor],95.2

# System: TDF
# Test: H1.0 immunofluorescence intensity relative to DMSO (% of DMSO); higher = stronger H1.0 induction, active = 120 or more
# Conditions: concentration: 10 µM; 24 h
# Outline: as §1
row,SMILES,H1.0 immunofluorescence intensity
1,CN(C)CCCSc1ccccc1NC(=O)C=Cc1ccccc1 [Cinanserin],102 (inactive)
2,COc1cc2c(cc1OC)-c1cc(=Nc3c(C)cc(C)cc3C)n(C)c(=O)n1CC2.Cl [Trequinsin.HCl],92.8 (inactive)
3,"NC(N)=NC(=O)c1nc(Cl)c(N2CCCCCC2)nc1N [5-(N,N-hexamethylene)amiloride]",113 (inactive)
4,COc1ccc(C2CNC(=O)C2)cc1OC1CCCC1 (stereo not given) [Rolipram],91.5 (inactive)
5,"N[C@@H](Cc1ccc(O)c(O)c1)C(=O)O [L-3,4-Dihydroxyphenylalanine]",89.7 (inactive)
6,O=c1cc(-c2ccccc2)oc2cc(O)ccc12 [7-Hydroxyflavone],96.8 (inactive)
7,"O=C(O)[C@H]1C[C@H](C(=O)O)N1 (relative stereo) [trans-Azetidine-2,4-dicarboxylic acid]",91.5 (inactive)
8,CCOC(=O)C1=C(C)NC(=S)NC1c1cccc(O)c1 (stereo not given) [Monastrol],100 (inactive)
9,CCOC(=O)Nc1ccc(NCc2ccc(F)cc2)nc1N.O=C(O)C=CC(=O)O [Flupirtine maleate],89.1 (inactive)
10,"CCCCC(C)(O)CC=CC1C(O)CC(=O)C1CCCCCCC(=O)O (stereo not given) [Misoprostol, free acid]",95.6 (inactive)
11,O=C(Nc1cccc(Nc2ncc(Br)c(NCCc3cnc[nH]3)n2)c1)N1CCCC1,113 (inactive)
12,"CCCCCCCC(=O)c1c(O)cc(O)cc1CC(=O)OCC [ethyl (3,5-dihydroxy-2-octanoylphenyl)acetate]",96.7 (inactive)
13,C[n+]1ccccc1CC(=O)c1ccc(Br)cc1.[I-] [2-[2-(4-bromophenyl)-2-oxoethyl]-1-methylpyridinium iodide],96.4 (inactive)
14,CCCC(CCC)C(=O)NO [N-hydroxy-2-propylpentanamide],98.7 (inactive)
15,CCCCCCCCCCCCCCCCCCCCCCCC(=O)O [Tetracosanoic acid],98 (inactive)
16,CC1(C)CCC2(C(=O)O)CCC3(C)C(=CCC4C5(C)CCC(O)C(C)(C)C5CCC43C)C2C1 (stereo not given) [Oleanolic acid],101 (inactive)
17,"Cl.c1ccc(CN2CCC3(CCCc4ccccc43)CC2)cc1 [L-687,384 hydrochloride]",93.7 (inactive)
18,O=C(Nc1nc2ccccc2n1CCN1CCOCC1)c1cccc([N+](=O)[O-])c1 [IRAK-1/4 Inhibitor],91.2 (inactive)

row,SMILES,H1.0 immunofluorescence intensity
1,O=c1nc[nH]c2c1ncn2C1CCC(CO)O1 (stereo not given) [Didanosine],95.7 (inactive)
2,CCC=CCC=CCC=CCCCCCCCCCCCC(=O)O [Docosatrienoic acid],100 (inactive)
3,CC1(NC(=O)CBr)CCC(C(C)(C)NCC(O)COc2cccc3[nH]ccc23)CC1 (racemic),93.2 (inactive)
4,O=c1[nH]c(=O)c2nc3ccccc3nc2[nH]1 [Alloxazine],101 (inactive)
5,CCCCCC(O)C=CC1=C(CC=CCCCC(=O)O)C(=O)CC1 (stereo not given) [Prostaglandin B2],92 (inactive)
6,COC(=O)c1c(C)[nH]c(C)c1C(=O)c1ccccc1Cc1ccccc1,92.3 (inactive)
7,COc1cc2c(N3CCN(C(=O)Nc4ccc(OC(C)C)cc4)CC3)ncnc2cc1OCCCN1CCCCC1 [Tandutinib],97.9 (inactive)
8,OC1C=C2CCN3Cc4cc5c(cc4C(C1O)C23)OCO5 (stereo not given) [Lycorine],120 (inactive)
9,Cc1ccc(C(=O)c2cc(O)c(O)c([N+](=O)[O-])c2)cc1 [Tolcapone],93.3 (inactive)
10,CCCc1cc(C(N)=S)ccn1 [Prothionamide],99.4 (inactive)
11,Cc1cc2c(OCC(CNC(C)(C)C)OC(=O)c3ccccc3)cccc2[nH]1 (stereo not given) [Bopindolol],99 (inactive)
12,COc1ccc(C2OCC3C(c4ccc(OC)c(OC)c4)OCC23)cc1OC (stereo not given) [Eudesmine],97.6 (inactive)
13,CC(C)NCC(O)COc1cccc2ccccc12 (stereo not given) [Propranolol],94.7 (inactive)
14,"S=c1ccss1 [1,2-Dithiole-3-thione]",89.6 (inactive)
15,CC(C)(C)c1cnc(CSc2cnc(NC(=O)C3CCNCC3)s2)o1,95 (inactive)
16,CCCCCCCCCCCCCCCCCCCCCC(=O)O [Docosanoic acid],101 (inactive)
17,O=c1[nH]c(=O)n([C@H]2C[C@H](O)[C@@H](CO)O2)cc1/C=C/Br [(E)-5-(2-Bromovinyl)-2'-deoxyuridine],97.3 (inactive)
18,"O=C1CCc2c(ccc3ccccc23)O1 [1,2-dihydro-3H-benzo[f]chromen-3-one]",95.1 (inactive)

# From the supplement of paper PMC7156485
